# Assay results: PubChem BioAssay (NCI)
# Compounds without any hit were thinned out: in the full panel of roughly 83,000, 20% have a hit.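 Cell lines were cultured in 96-well plates, exposed to a single compound concentration, and assessed for percent growth 48 hours later.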 A number with no mark means an inactive call. Calls of active or inactive are those of the source. How the source made its calls: active means growth percent below 10; inactive means the rest.
# Columns and labels:
# Assay in all cases: NCI-60 one-dose screen, 48 h (100 = growth as untreated, 0 = no growth, -100 = all killed)
# K-562 leukemia = details: 10 µM unless noted
# MALME-3M melanoma = details: 10 µM unless noted
# MDA-MB-231 breast = details: 10 µM unless noted
# RXF 393 renal = details: 10 µM unless noted
# SF-268 CNS = details: 10 µM unless noted
# SF-295 CNS = details: 10 µM unless noted
# SF-539 CNS = details: 10 µM unless noted
# UACC-257 melanoma = details: 10 µM unless noted
# M14 melanoma = details: 10 µM unless noted
# HCT-15 colon = details: 10 µM unless noted
# HT29 colon = details: 10 µM unless noted
# SNB-75 CNS = details: 10 µM unless noted
# U251 CNS = details: 10 µM unless noted
# PC-3 prostate = details: 10 µM unless noted
# SK-MEL-5 melanoma = details: 10 µM unless noted
# UACC-62 melanoma = details: 10 µM unless noted
# LOX IMVI melanoma = details: 10 µM unless noted
# SK-MEL-28 melanoma = details: 10 µM
# SK-MEL-2 melanoma = details: 10 µM unless noted
# SNB-19 CNS = details: 10 µM unless noted
Structure (SMILES),growth (K-562 leukemia),growth (MALME-3M melanoma),growth (MDA-MB-231 breast),growth (RXF 393 renal),growth (SF-268 CNS),growth (SF-295 CNS),growth (SF-539 CNS),growth (UACC-257 melanoma),growth (M14 melanoma),growth (HCT-15 colon),growth (HT29 colon),growth (SNB-75 CNS),growth (U251 CNS),growth (PC-3 prostate),growth (SK-MEL-5 melanoma),growth (UACC-62 melanoma),growth (LOX IMVI melanoma),growth (SK-MEL-28 melanoma),growth (SK-MEL-2 melanoma),growth (SNB-19 CNS) [%]
O=C(Nc1ccsc1C(=O)NC1CCCCC1)c1ccc(F)cc1,88.5%,99.9%,87.2%,95.6%,104%,110%,101%,114%,101%,95.6%,92.9%,85.2%,101%,67.9%,105%,103%,97.7%,96.4%,121%,–
Cc1ccc(C)c(-c2csc(Nc3ccc(C)c(C)c3)n2)c1,-36.5% (active),-86.3% (active),39.5%,21.8%,75.5%,-79.5% (active),25.1%,-58.6% (active),-81.3% (active),12.4%,4.56% (active),34%,8.11% (active),63.9%,-92.3% (active),49.2%,-67.9% (active),-93.3% (active),31.6%,–
O=Cc1c(OCc2cnnn2CC(=O)Nc2ccc(Br)cc2)ccc2ccccc12,91.4%,88.4%,84.4%,100%,92.7%,88.9%,96.3%,87%,98.6%,80.4%,97.8%,72.6%,90.4%,90.2%,93.9%,68.4%,79.5%,99.9%,102%,–
O=c1oc2ccc(Cl)cc2c(=O)n1-c1ccc(Cl)cc1F,4.6% (active),-29.9% (active),-17% (active),4.5% (active),7.63% (active),-64.2% (active),1.24% (active),-15.1% (active),0.632% (active),1.3% (active),7.06% (active),-25.3% (active),-4.3% (active),2.03% (active),-87% (active),-10.7% (active),3.62% (active),0.566% (active),-31% (active),–
O=C1c2ccccc2C(=O)c2c1ccc1[nH]c(CCl)nc21,2.91% (active),11.5%,37.4%,34.7%,24.9%,65.2%,37.9%,28.8%,33.5%,-24.8% (active),5.78% (active),33.4%,9.78% (active),39.3%,–,39.5%,–,57.6%,27.4%,47.8
CCCN1CCN(c2ccc3nc(-c4ccc5nc(-c6cc(OC)ccc6OC)[nH]c5c4)[nH]c3c2)CC1,-45.3% (active),139%,107%,93.3%,106%,104%,96.2%,110%,111%,62.1%,-23.2% (active),90.9%,85.8%,103%,99.5%,110%,-83.3% (active),99.4%,118%,–
COc1ccc(CCN2CCC(CN(C)Cc3cnn(-c4ccccc4)c3)CC2)cc1,10.4%,18.4%,21.6%,35%,21%,47.5%,19.7%,19.1%,-19.2% (active),26.2%,33.5%,59.9%,9.09% (active),34%,18.9%,–,2.01% (active),–,37.3%,–
COc1ccc(CCN2C(=O)/C(=C/c3ccc(C4Oc5ccccc5C5CC(c6cccc(OC)c6)=NN54)cc3)SC2=S)cc1 (configuration not stated),105%,97.8%,101%,107%,94.4%,97.7%,95.4%,101%,97.1%,102%,104%,90.5%,101%,–,99%,102%,96.4%,101%,99.8%,–
CC[C@H](C)[C@@H](C(=O)OC)n1cc(CNC(=O)[C@@H](Cc2ccccc2)NC(=O)OCc2ccccc2)nn1,95.9%,100%,101%,104%,93.8%,99.4%,104%,95.8%,109%,97.5%,–,101%,91.5%,100%,103%,94.6%,99.5%,110%,105%,93.2
O=S(=O)(Nc1ncccn1)c1ccc(NC2Nc3nc4ccccc4nc3S2)cc1 (configuration not stated),98.2%,96.1%,99.3%,109%,97.9%,99.5%,95.5%,94%,95.5%,96.9%,–,84.9%,103%,101%,98.7%,93.7%,94.2%,98.7%,106%,99.3
COc1ccc2[nH]c(O)c(N=NC(=O)c3oc4ccccc4c3C)c2c1,42.5%,-29.5% (active),23.8%,-36.2% (active),57.7%,5.05% (active),37.5%,50%,28.7%,41.1%,27.3%,–,2.05% (active),21.8%,–,34.3%,16.3%,15.8%,70.9%,42.7
Cc1ccc(S(=O)(=O)c2c(COC(=O)c3cccc(C)c3)c(-c3ccccc3)nn2C)cc1,-23% (active),-47.5% (active),14.3%,93.4%,68.3%,54.7%,21.4%,83.5%,89.9%,62.2%,–,107%,-32.4% (active),48.5%,77.6%,88.7%,-22.8% (active),-68.4% (active),27.2%,24.6
O=c1oc2ccc(Br)cc2c(=O)n1-c1ccc(F)cc1F,9.74% (active),-22.5% (active),14.1%,3.17% (active),12.7%,-11.1% (active),10.7%,-8.2% (active),12%,13.6%,97.7%,-12.1% (active),7.07% (active),0.771% (active),–,-0.768% (active),12.6%,20.3%,-16.1% (active),–
CC(C)Cn1c2c(c(=S)[nH]c1=O)CCC2,103%,103%,101%,109%,98.6%,107%,97.4%,109%,105%,105%,111%,–,102%,104%,–,96.1%,101%,118%,98.2%,97.6
NC(CCc1nc2ccccc2c(=O)[nH]1)C(=O)O (configuration not stated),96.7%,104%,103%,115%,106%,104%,105%,105%,105%,101%,104%,–,96.6%,102%,–,100%,102%,110%,102%,98.3
O=C(O)CCCN1C(=O)C2C3CCC(C3)C2C1=O (configuration not stated),105%,96%,130%,83.8%,107%,109%,103%,111%,105%,103%,100%,95.8%,104%,106%,101%,97%,103%,–,101%,–
CC1=NCC2NC(=O)NC(C)=C12 (configuration not stated),110%,96%,95%,101%,96.1%,103%,95.8%,105%,98.5%,103%,108%,–,103%,93.9%,–,–,101%,114%,101%,98.9
